This passage reports activity change, negative = cytotoxic and Potency results from PubChem BioAssay (Tox21).

The structures appear in SMILES notation. Inconclusive results are not listed. Entries that show only a call come without a potency. A number with no mark means an inactive call. Active and inactive are the calls of the source. Calls follow the shape of the dose curve; as a rule, active = well fitted cell-killing curve with a large enough effect in the repeat runs; inconclusive = weak or mixed curves; inactive = flat fitted curve, though single readings scatter.
Potency is read from the fitted curve at half-maximal effect.

The test in a line: qHTS RealTime-Glo MT Cell Viability Assay in HepG2 cells - 16 hour (AID 1224885). Also: nearly all actives have a fitted effect of over 50% in size. The note with it: RealTime-Glo luminescence; series mostly up to 76.8 µM. The text has this: U.S. Tox21 Program National Center for Advancing Translational Sciences [NCATS] NIH Chemical Genomics Center [NCGC] U.S. Environmental Protection Agency [EPA] National Institutes of Environmental Health Sciences [NIEHS] National Toxicology Program [NTP] U.S. Food and Drug Administration [FDA] Tox21 Assay Overview: Measure of cell viability is critical in the cell-base assay. Analysis of cell viability is necessary for the characterization of cell responses to cytotoxic drugs and environmental stress. A RealTime-Glo MT Cell Viability Assay to monitor cell viability in real time of continues cell culture during 40 hours of compound treatment was used to screen Tox21 10K library compounds in HepG2 cells. The RealTime-Glo MT Cell Viability Assay is a nonlytic, homogeneous, bioluminescent method to measure cell viability in real time using a simple, plate-based method. The assay involves adding NanoLuc luciferase and a cell-permeant prosubstrate to cells in culture. Viable cells reduce the proprietary prosubstrate to generate a substrate for NanoLuc luciferase. This substrate diffuses from cells into the surrounding culture medium, where it is rapidly used by the NanoLuc Enzyme to produce a luminescent signal. The signal correlates with the number of viable cells, making the assay well suited for cytotoxicity studies.
Tox21 Assay Protocol Summary: The mixture of HepG2 cell suspension and reagents were dispensed at 600cells/6 ul/well in 1536-well tissue culture treated black solid bottom plates using a Multidrop dispenser. After the assay plates were incubated at a 37 C/5% CO2 incubator for 5 hours, 23 nL of compounds dissolved in DMSO, positive and negative controls was transferred to the assay plate by a pintool work station. The plates were incubated at 37 C for 40 hours. The luminescence intensity were measured at 0h, 8h, 16h, 24h, 32h and 40h time points using ViewLux plate reader during compound treatment.
`Cc1ccc2nc3sc(=O)sc3nc2c1`: the activity change, negative = cytotoxic was 0.198% [at 15.8 µM].
Consider `Cc1ccc(N(SC(F)(Cl)Cl)S(=O)(=O)N(C)C)cc1`, for which the Potency was 15.5 µM (active).
On the same count and under the same terms, to `ClC(Cl)=C(c1ccc(Cl)cc1)c1ccccc1Cl` belongs “inactive”; to `C[C@]12CC[C@@H](O)C[C@@H]1CC[C@@H]1[C@@H]2CC[C@]2(C)C(=O)CC[C@@H]12`, “inactive”.
On the same count and under the same terms, then `O=[N+]([O-])c1c(Cl)c(Cl)cc(Cl)c1Cl`, with “inactive”; and `CC(c1ccccc1)(c1ccc(O)cc1)c1ccc(O)cc1`, with “inactive”; and `O=C(Nc1ccccc1-c1ccc(Cl)cc1)c1cccnc1Cl`, with “inactive”.
On the same count and under the same terms, to `N#Cc1cc([N+](=O)[O-])ccc1N` belongs “inactive”; to `Nc1ccc([N+](=O)[O-])cc1`, “inactive”.
Regarding `COc1cc(OC)c(OC)cc1C=O`, the Potency entry is “inactive”.
For the compound `c1ccc2c(c1)Sc1ccccc1N2CC1CN2CCC1CC2` (stereo unspecified), the Potency is 23.9 µM (active).
On to `Clc1ccccc1-c1ccccc1Cl`, for which the Potency result was “inactive”.
With `O=S(=O)(C(Cl)(Cl)Cl)C(Cl)(Cl)Cl`, the Potency is 38.9 µM (active).
With `OC(Cc1ccccc1Cl)(Cn1[nH]cnc1=S)C1(Cl)CC1` (stereo unspecified), the Potency result is “inactive”.
For `CCN(CC)C(=O)Cl`, the Potency result is “inactive”.
The same measure, in the same setting: to `Cc1cc(C(C)(C)c2ccc(O)c(C)c2)ccc1O` belongs “inactive”.
With `O=C1C(I)=CC(=C(c2cc(I)c(O)c(I)c2)c2ccccc2C(=O)O)C=C1I`, the Potency result is “inactive”.
`Oc1c(I)cc(I)cc1I`: the Potency entry was “inactive”.
Same read-out and setting: then `CCOC(=O)C(O)(c1ccc(Cl)cc1)c1ccc(Cl)cc1`, with “inactive”; and `CNC(=O)Oc1cc(C)c(SC)c(C)c1`, with “inactive”; and `CN1CSC(=S)N(C)C1`, with “inactive”.
